# From PubChem BioAssay (NCI)
# The panel holds about 79,000 compounds, 15% with a hit somewhere; the sample as a whole holds those more often. Values without a mark were called inactive. The source made the active and inactive calls. Cut-off read from the data, not from the text of the source: active = growth inhibition above about 70%; inactive = the rest.
# Experiment: NCI Yeast Anticancer Drug Screen. Data for the rad18 strain (AID 177)
# Conditions: S. cerevisiae rad18 mutant growth inhibition; at 3.7 µM; active compounds read high
# Outline: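 DNA-repair-defective yeast; compound treatment; growth inhibition scored against vehicle.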
row,Compound,growth inhibition
1,O=C1/C(=C/c2ccccc2)CCCC1CN1CCCCC1 (stereo not given),59%
2,C#CCN(Cc1ccc2nc(N)[nH]c(=O)c2c1)c1ccc(C(=O)NC(CCC(=O)O)C(=O)O)cc1 (stereo not given),-23%
3,O=C(O)CNC(=S)Nc1ccccc1,-17%
4,N/C(=N/N=C/c1cc(Br)cc(Br)c1O)NO,-20%
5,C[Si](C)(C)/C=C/CCNC(C#N)c1ccccc1 (stereo not given),-42%
6,CCCCCCCCCCCCCCCCOP(=O)(O)OCC(N)C(=O)O (stereo not given),-11%
7,CC1=C(C(=O)NCc2ccccc2)C(c2ccccc2)C(C(=O)NCc2ccccc2)=C(C)N1,3%
8,O=[N+]([O-])c1cc(S(=O)(=O)Nc2ccccc2)ccc1Nc1ccccc1,18%
9,COc1cc2ccnc(-c3c4ccccc4c(N)c4c(OC)c(OC)ccc34)c2cc1OC,-5%
10,CCOC(=O)C1=C(C)NC(C)=C(C(=O)OCCNC(=O)c2ccc(N=[N+]=[N-])cc2)C1c1ccccc1C(F)(F)F (stereo not given),-4%
11,Cc1cc(C)c(NC(=S)NC(=O)c2ccccc2)cc1C,-62%
12,CNCCCNc1c2ccccc2nc2cccc([N+](=O)[O-])c12,95% (active)
13,COc1c(O)c(C=O)c(Br)c(C=O)c1O,-1%
14,Cc1c(C)c(C)c(CSC(=N)N)c(C)c1C,-55%
15,O=C(CSC(=S)N1CCCCC1)Nc1nc2c(s1)CCCC2,19%
16,CNC(=O)OCc1c(COC(=O)NC)c(-c2ccc(Cl)cc2)n2c1CCC2,-30%
17,CC(=O)OC1CC2C(C)(C)C(=O)C=C[C@]2(C)C2CCC3(C)C(=CCC3[C@H](CO)C[C@H](O)C(=O)C(C)(C)O)[C@]12C (stereo not given in full),-21%
18,CCCCCCOC(=O)NCCOC(=O)Nc1ccccc1,2%

row,Compound,growth inhibition
1,C[C](C)(C)[Ge]([O][Ge]([c]1ccccc1)[c]1ccccc1)([O][Ge]([c]1ccccc1)[c]1ccccc1)[C](C)(C)C,20%
2,CCc1c(Cl)c(C)cc(O)c1Cl,6%
3,Cc1nc(Nc2ccccc2[N+](=O)[O-])sc1C(=O)CC(=O)C(=O)Nc1c(C(C)C)cccc1C(C)C,1%
4,O=[N+]([O-])c1cccc2nc3ccccc3c(NCCCn3ccnc3[N+](=O)[O-])c12,94% (active)
5,CCCCCCC(O)CNCc1ccnc2ccc(OC)cc12 (stereo not given),12%
6,Cc1c2cccc(Sc3ccccc3)c2c2c3c(cccc13)[S+](c1ccccc1)C2 (stereo not given),65%
7,C=C1CCC(O)C/C1=C/C=C1\CCCC2(C)C1CCC2C(C)CCCC(C)C (stereo not given),-6%
8,NC1=NNC2(C(N)=N1)c1ccccc1-c1ccccc12,-5%
9,COc1cc2cc3c4cc(OC)c(OC)cc4cc[n+]3c(C)c2cc1OC,-27%
10,COC(=O)NC1C(C)OC(OC2C/C=C(/C)C3C=CC4C(OC5CC(OC6CC(O)C(OC7CC(O)C(OC)C(C)O7)C(C)O6)C(O)C(C)O5)C(C)CC(C)C4C3(C)/C(O)=C3\C(=O)OC4(CC(C)C(CO)=CC4/C=C\2C)C3=O)CC1(C)[N+](=O)[O-] (stereo not given),17%
11,O=C1CSC(c2cccc(Cl)c2)N1c1ccc(-c2ccc(-n3c(-c4ccccc4)nc4ccccc4c3=O)cc2)cc1 (stereo not given),3%
12,CCOC(=O)C(C(=O)OCC)=P(c1ccccc1)(c1ccccc1)c1ccccc1,7%
13,O=C(Oc1ccc2c(c1)CN(Cc1ccccc1)CO2)c1ccccc1,15%
14,CN(C)[C@@H]1C(=O)C(C(N)=O)=C(O)[C@@]2(O)C(=O)C3=C(O)c4c(O)cccc4C[C@H]3C[C@@H]12,-8%
15,O=[N+]([O-])c1ccc2c(c1)/C(=N/N=C1c3ccccc3Cc3ccccc31)c1cc([N+](=O)[O-])cc([N+](=O)[O-])c1-2,81% (active)
16,Cc1nc2c(Br)cc(Br)cc2c(=O)n1-c1ccccc1NC1OCC(O)C(O)C1O (stereo not given),41%
17,Cc1cc(N(CCOS(C)(=O)=O)CCOS(C)(=O)=O)ccc1C=Nc1ccc(-c2nc(Cc3ccccc3)sc2C)cc1,73% (active)

# Same assay, conditions: S. cerevisiae rad18 mutant growth inhibition; at 11.0 µM; active compounds read high
row,Compound,growth inhibition
1,O=C1/C(=C/c2ccccc2)CCCC1CN1CCCCC1 (stereo not given),74% (active)
2,C#CCN(Cc1ccc2nc(N)[nH]c(=O)c2c1)c1ccc(C(=O)NC(CCC(=O)O)C(=O)O)cc1 (stereo not given),-26%
3,O=C(O)CNC(=S)Nc1ccccc1,-21%
4,N/C(=N/N=C/c1cc(Br)cc(Br)c1O)NO,75% (active)
5,C[Si](C)(C)/C=C/CCNC(C#N)c1ccccc1 (stereo not given),27%
6,CCCCCCCCCCCCCCCCOP(=O)(O)OCC(N)C(=O)O (stereo not given),40%
7,CC1=C(C(=O)NCc2ccccc2)C(c2ccccc2)C(C(=O)NCc2ccccc2)=C(C)N1,7%
8,O=[N+]([O-])c1cc(S(=O)(=O)Nc2ccccc2)ccc1Nc1ccccc1,95% (active)
9,COc1cc2ccnc(-c3c4ccccc4c(N)c4c(OC)c(OC)ccc34)c2cc1OC,8%
10,CCOC(=O)C1=C(C)NC(C)=C(C(=O)OCCNC(=O)c2ccc(N=[N+]=[N-])cc2)C1c1ccccc1C(F)(F)F (stereo not given),4%
11,Cc1cc(C)c(NC(=S)NC(=O)c2ccccc2)cc1C,-73%
12,CNCCCNc1c2ccccc2nc2cccc([N+](=O)[O-])c12,93% (active)
13,COc1c(O)c(C=O)c(Br)c(C=O)c1O,5%
14,Cc1c(C)c(C)c(CSC(=N)N)c(C)c1C,-58%
15,O=C(CSC(=S)N1CCCCC1)Nc1nc2c(s1)CCCC2,25%
16,CNC(=O)OCc1c(COC(=O)NC)c(-c2ccc(Cl)cc2)n2c1CCC2,-53%
17,CC(=O)OC1CC2C(C)(C)C(=O)C=C[C@]2(C)C2CCC3(C)C(=CCC3[C@H](CO)C[C@H](O)C(=O)C(C)(C)O)[C@]12C (stereo not given in full),-17%
18,CCCCCCOC(=O)NCCOC(=O)Nc1ccccc1,13%

row,Compound,growth inhibition
1,C[C](C)(C)[Ge]([O][Ge]([c]1ccccc1)[c]1ccccc1)([O][Ge]([c]1ccccc1)[c]1ccccc1)[C](C)(C)C,56%
2,CCc1c(Cl)c(C)cc(O)c1Cl,-23%
3,Cc1nc(Nc2ccccc2[N+](=O)[O-])sc1C(=O)CC(=O)C(=O)Nc1c(C(C)C)cccc1C(C)C,1%
4,O=[N+]([O-])c1cccc2nc3ccccc3c(NCCCn3ccnc3[N+](=O)[O-])c12,95% (active)
5,CCCCCCC(O)CNCc1ccnc2ccc(OC)cc12 (stereo not given),8%
6,Cc1c2cccc(Sc3ccccc3)c2c2c3c(cccc13)[S+](c1ccccc1)C2 (stereo not given),97% (active)
7,C=C1CCC(O)C/C1=C/C=C1\CCCC2(C)C1CCC2C(C)CCCC(C)C (stereo not given),-8%
8,NC1=NNC2(C(N)=N1)c1ccccc1-c1ccccc12,-17%
9,COc1cc2cc3c4cc(OC)c(OC)cc4cc[n+]3c(C)c2cc1OC,-23%
10,COC(=O)NC1C(C)OC(OC2C/C=C(/C)C3C=CC4C(OC5CC(OC6CC(O)C(OC7CC(O)C(OC)C(C)O7)C(C)O6)C(O)C(C)O5)C(C)CC(C)C4C3(C)/C(O)=C3\C(=O)OC4(CC(C)C(CO)=CC4/C=C\2C)C3=O)CC1(C)[N+](=O)[O-] (stereo not given),14%
11,O=C1CSC(c2cccc(Cl)c2)N1c1ccc(-c2ccc(-n3c(-c4ccccc4)nc4ccccc4c3=O)cc2)cc1 (stereo not given),14%
12,CCOC(=O)C(C(=O)OCC)=P(c1ccccc1)(c1ccccc1)c1ccccc1,16%
13,O=C(Oc1ccc2c(c1)CN(Cc1ccccc1)CO2)c1ccccc1,19%
14,CN(C)[C@@H]1C(=O)C(C(N)=O)=C(O)[C@@]2(O)C(=O)C3=C(O)c4c(O)cccc4C[C@H]3C[C@@H]12,-2%
15,O=[N+]([O-])c1ccc2c(c1)/C(=N/N=C1c3ccccc3Cc3ccccc31)c1cc([N+](=O)[O-])cc([N+](=O)[O-])c1-2,97% (active)
16,Cc1nc2c(Br)cc(Br)cc2c(=O)n1-c1ccccc1NC1OCC(O)C(O)C1O (stereo not given),41%
17,Cc1cc(N(CCOS(C)(=O)=O)CCOS(C)(=O)=O)ccc1C=Nc1ccc(-c2nc(Cc3ccccc3)sc2C)cc1,90% (active)
